# Hits are enriched below; roughly 1.8% of the tested compounds scored in any of these assays.
# LAP4-GFP MLPCN: yeast TOR pathway LAP4-GFP modulation; S. cerevisiae LAP4-GFP multiplex, flow cytometry GFP, 3 h; median GFP as percent of DMSO wells; GFP response vs DMSO, % at 10 µM; 320,000 tested, 0.34% active; AID 2023;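 active means GFP response vs DMSO above a set limit, about the screen mean plus 3 SD, cut at about 150% in these data; inconclusive means under 70 cell events counted for the yeast strain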
# MEP2-GFP yeast: modulators of TOR pathway MEP2-GFP in S. cerevisiae; 330,000 tested, 0.51% active; S. cerevisiae MEP2-GFP strain, flow cytometry GFP, 3 h; 100% = DMSO control level; GFP response vs DMSO, % at 10 µM;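 active means GFP response versus DMSO above a set limit, roughly screen mean plus 3 SD, cut at about 180% in these data; inconclusive means fewer than 70 cells counted for a yeast strain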;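 further: median GFP fluorescence of the barcode-gated MEP2-GFP cells per well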
# CIT2 TOR yeast: yeast TOR pathway CIT2-GFP modulation. GFP response vs DMSO, % at 10 µM. 320,000 tested, 0.065% active. S. cerevisiae CIT2-GFP strain, flow cytometry, 3 h; 100 means same as DMSO wells. AID 2029;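 active means GFP response relative to DMSO above a set limit, near the screen mean plus 3 SD, cut at about 150% in these data; inconclusive means Fewer than 70 cells measured for a yeast strain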;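 further: ratio of well median GFP fluorescence to mean of DMSO wells on the plate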
# RPL19A-GFP yeast: yeast TOR pathway RPL19A-GFP modulation | S. cerevisiae RPL19A-GFP strain, flow cytometry, 3 h; stronger effect = lower value | percent response vs DMSO, % at 10 µM | 330,000 tested, 0.3% active;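 active means percent response vs DMSO below 50%; inconclusive means fewer than 70 events counted for the yeast strain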;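 further: median channel GFP fluorescence of the barcoded RPL19A-GFP strain; ratio of sample median GFP to plate DMSO average so 100% = DMSO; lower means less RPL19A-GFP as with rapamycin TOR inhibition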
# AGP1 TOR yeast: alters AGP1-GFP fluorescence in TOR pathway yeast screen. S. cerevisiae AGP1-GFP multiplex flow cytometry, 3 h; GFP as percent of DMSO wells. GFP response vs DMSO, % at 10 µM. 320,000 tested, 0.02% active;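 active means GFP response relative to DMSO above a set limit, near screen average plus 3 SD, cut at about 150% in these data; inconclusive means fewer than 70 cells counted for the yeast strain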;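 further: median GFP channel fluorescence of the gated AGP1 strain per well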
# Myeloid diff 2: compounds promoting myeloid differentiation; ER-HoxA9 myeloid progenitors, lysozyme-GFP differentiation, flow cytometry; calls only at 10 µM; 360,000 tested, 1% active; AID 624256;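 active means normalized GFP-positive differentiation at or above the plate's own cutoff, the solvent-only control mean plus 3 SD; inconclusive means no clear call, values can overlap the other calls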;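 further: cells exposed to compound for four days before flow analysis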
# Myeloid diff CP1: promotes myeloid progenitor differentiation. shares compounds with Myeloid diff 2. ER-HoxA9 myeloid progenitors, GFP/Mac1 double-positive flow. calls only. 2,300 tested, 2% active. AID 651706;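 active means share of green or green-and-red cells above 9 and 9% in run 1 or 4 and 3% in run 2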
# GFP autofluor: compound fluorescence in myeloid differentiation counter-screen. shares compounds with Myeloid diff 2. ER-HoxA9 myeloid progenitors, no estrogen, GFP autofluorescence flow cytometry; vehicle wells 0%, positive control 100%. fluorescence response, % (concentration not given with the values). 2,300 tested, 7.4% active;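 active means over 5% cells positive for green fluorescent reporter, or over 2% positive for both it and APC stain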;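 further: range taken on the double positive population between DMSO and positive control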
# An asterisk follows results filed as active; i = inactive; ? = inconclusive; . = no result shown; + = active, no number.
SMILES,LAP4-GFP MLPCN,MEP2-GFP yeast,CIT2 TOR yeast,RPL19A-GFP yeast,AGP1 TOR yeast,Myeloid diff 2,Myeloid diff CP1,GFP autofluor
CCOc1ncccc1C(=O)NCc1ccccc1F,104.3,104.3,95.3,102.5,107.3,i,.,.
Nc1ccc2nc(N)sc2c1,.,.,.,.,.,i,.,.
CC/C(=C1/C(=O)CC(C)(C)C(C(=O)OC)C1=O)N1CCCC1 (stereo unspecified),97.5,106.5,96.9,101.9,106.1,i,i,0.3
O=C(CN1CCN(c2ccc(F)cc2)CC1)Nc1cc(C(F)(F)F)ccc1Cl,95.4,100.1,92.4,97.9,99.0,i,i,0.7
O=C(OCCOc1ccc(F)cc1)c1ccc(S(=O)(=O)N2CCCC2)cc1,102.0,107.0,102.0,103.6,113.1,i,.,.
Cc1cc(/C=C2\SC(=S)NC2=O)c(C)[nH]1,108.8,103.6,110.9,97.7,103.8,i,i,7.3*
Cc1ccc(N2C(=O)CCC(C(=O)O)C2c2cccs2)cc1 (stereo unspecified),91.7,108.5,102.2,102.2,97.0,i,.,.
COc1ccccc1-c1cc(C(=O)NC2CCN(C)CC2)c2ccc(Cl)c(C)c2n1,97.7,100.7,103.2,102.7,102.8,+,i,0.0
COc1cc(-c2cnc3c(NC=O)cc(-c4ccc(S(C)(=O)=O)cc4)cn23)cc(OC)c1OC,.,.,.,.,.,+,i,0.0
C=CCNC(=O)c1ccc(N(CC=C)S(C)(=O)=O)cc1,89.2,96.0,102.9,100.0,101.2,+,i,0.0
CC12C(=O)N(c3nccs3)C(=O)C1(C)C1CCC2O1 (stereo unspecified),.,.,.,.,.,i,.,.
Oc1cccnc1CN1CCOCC1,.,.,.,.,.,i,.,.
CC1CCc2c(sc(NC(=O)c3cccs3)c2C(=O)O)C1 (stereo unspecified),92.6,124.5,78.7,108.7,80.2,i,.,.
C#CC[N+](CC)(CC)CC#Cc1ccccc1,110.9,104.4,99.5,100.9,108.6,+,+,3.7
O=c1cc(-c2ccc(O)cc2)oc2c(O)c(O)c(O)c(O)c12,99.9,109.4,98.9,98.5,102.4,i,i,0.7
CCN1C(=S)SC(=O)C1=C1C=C(C)N(CCO)C(C)=C1,103.1,105.6,103.5,103.7,113.4,i,i,0.0
COc1ccc(NS(=O)(=O)c2ccc3oc(SC)nc3c2)cc1,105.1,111.1,115.3,106.8,110.9,i,.,.
Cc1ccc(Nc2nc3ccccc3nc2Nc2c(C)n(C)n(-c3ccccc3)c2=O)cc1,99.4,93.3,91.5,105.7,94.1,i,.,.
CN(C)c1ccc(-c2cc(NC=O)c3ncc(-c4ccc(F)c(Cl)c4)n3c2)cc1,.,.,.,.,.,+,i,1.1
O=c1/c(=C/c2ccc(O)c([N+](=O)[O-])c2)sc2nc3ccccc3n12,.,.,.,.,.,i,.,.
CCCNC(=O)Nc1ccc(F)c(Cl)c1,107.9,95.9,95.5,96.7,102.2,i,.,.
COc1cc(NC(=O)CSc2ncnc3c2cnn3Cc2ccccc2)cc(OC)c1,97.2,102.8,94.2,104.4,104.0,i,.,.
Cc1nnc(SCC(=O)NCc2ccco2)[nH]c1=O,84.7,91.9,93.8,96.2,93.9,i,.,.
CSc1nc(SCC(N)=O)c2c3c(sc2n1)CN(C)CC3,83.6,91.5,84.9,86.2,86.7,i,.,.

# Compound activity from PubChem.
